A selection: hits, their analogues and other compounds. The true share with any hit is near 0.51%.
AddAB inh – less growth of phage-infected E. coli with AddAB; E. coli expressing H. pylori AddAB, absorbance growth; inhibition, % at 11.9 µM; 330,000 tested, 0.29% active; AID 435030; in the data active means inhibition above about 12%
phage Ecoli inh – E. coli growth loss with phage present. AID 651602. growth absorbance. 360,000 tested, 0.26% active. inhibition, % at 11.9 µM; in the data active means inhibition above about 11%
E coli growth-1 – reduces bacterial viability in AddAB counter-screen | AID 449728 | E. coli V3065 growth, OD600 absorbance, 18 h | inhibition, % at 11.9 µM | 330,000 tested, 0.27% active;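 active means inhibition above the campaign's mean inhibition across all tested compounds plus 3 SD, cut at about 9.9% in these data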;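 further: uninfected addAB+ strain grown without phage in ampicillin broth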
E coli growth-2 – blocks Escherichia coli growth. OD600, 23 h; stronger effect = lower value. OD600 absorbance (no concentration beside the values). 330,000 tested, 0.21% active. AID 1053175;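 active means OD600 absorbance below the run mean of sample wells minus 3.6 SD, in any replicate, cut at about 0.56 in these data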
Tat export inh – blocks Tat-dependent protein export in E. coli; AID 488895; inhibition, % at 10 µM; E. coli MC4100 TorA-mCherry Tat export, fluorescence; 340,000 tested, 0.036% active;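 active means mean replicate inhibition at least 50% and at least half of replicates individually reaching 50%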;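 further: exported cargo escapes ClpAP degradation while cytoplasmic cargo is degraded and loses fluorescence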
AddAB confirm – growth loss of T4-infected E. coli expressing H. pylori AddAB, confirmed. shares compounds with AddAB inh. E. coli V3065 expressing H. pylori AddAB, T4 phage, OD; T4 phage with gene 2 nonsense mutations. 880 tested, 64% active. inhibition, % at 11.9 µM;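 active means mean inhibition above a set limit taken from the earlier primary screen, cut at about 13% in these data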;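 further: higher means less bacterial growth since AddAB block lets phage replicate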
RecBCD counter – AddAB counter-screen: growth loss of RecBCD+ E. coli infected with mutant T4 phage; shares compounds with AddAB inh; E. coli V66 + mutant T4 phage, OD growth; inhibition, % at 11.9 µM; 880 tested, 73% active;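 active means mean inhibition above the mean of solvent-only control wells plus 3 SD, cut at about 4% in these data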;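 further: optical density read after an 18 h incubation at 37 °C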
Bact viability – counter-screen for AddAB inhibitors: inhibitors of bacterial viability. AID 488956. inhibition, % at 11.9 µM. absorbance (AddAB counterscreen). shares compounds with AddAB inh. 880 tested, 35% active; in the data active means inhibition above about 25%
Large screens that a line does not name were inactive (follow-up assays come after a bar, where shown).

COc1cc(NS(=O)(=O)c2ccc(NC(=S)NC(=O)c3sc4ccccc4c3Cl)cc2)ncn1	AddAB inh 13 | AddAB confirm inactive | RecBCD counter inactive | Bact viability inactive
Cc1cc(C)c(S(=O)(=O)N2CCOC2CNC(=O)C(=O)NCc2cccnc2)c(C)c1 (stereo unspecified)	AddAB inh 54, E coli growth-1 34 | AddAB confirm inactive | RecBCD counter inactive | Bact viability inactive
CCn1cc(C(=O)NN)c(=O)c2cc(F)c(N3CCN(C)CC3)cc21	AddAB inh 18, E coli growth-1 16 | AddAB confirm 47 | RecBCD counter inactive | Bact viability 29
CCn1cc(C(=O)O)c(=O)c2cc(F)c(N3CCN(S(=O)(=O)c4ccc(NC(=O)OC)cc4)CC3)cc21	AddAB inh 37, E coli growth-1 18, E coli growth-2 0.061 | AddAB confirm 101 | RecBCD counter 29 | Bact viability 100
c1ccc(-c2cccc(-c3ccccn3)n2)nc1	AddAB inh 34, E coli growth-1 35 (no result: phage Ecoli inh) | AddAB confirm 46 | RecBCD counter 36 | Bact viability 30
Cc1cc(C)nc(NS(=O)(=O)c2ccc(N=NN(C)C)cc2)n1	none
O=C(O)c1cn(-c2ccc(N3CCCC3)c(F)c2)c2c(F)c(F)c(F)cc2c1=O	AddAB inh 22, E coli growth-1 17, E coli growth-2 0.46 | AddAB confirm 21 | RecBCD counter inactive | Bact viability inactive
CC1CN(C(C)CO)C(=O)c2cc(NC(=O)Cc3cn(C)c4ccccc34)ccc2OC1CN(C)S(=O)(=O)c1ccc(F)cc1 (stereo unspecified)	none (no result: AddAB inh, phage Ecoli inh, E coli growth-1, Tat export inh)
O=S(=O)(Nc1cccc2ncccc12)c1cccs1	AddAB inh 18 (no result: phage Ecoli inh) | AddAB confirm inactive | RecBCD counter 5.2 | Bact viability inactive
Cn1cccc1-c1cc(C(=O)NN=CC=Cc2ccccc2)[nH]n1	none (no result: AddAB inh, phage Ecoli inh, E coli growth-1, Tat export inh)
Nn1c(SCc2cccc(F)c2)nnc1-c1ccncc1	none
CCC(=O)Nc1cccc(C2=NOC3(C2)CC(C(N)=O)N(C(=O)c2cc([N+](=O)[O-])cc([N+](=O)[O-])c2C)C3)c1 (stereo unspecified)	none (no result: AddAB inh, phage Ecoli inh, E coli growth-1, Tat export inh)
Cc1ccc(CNC(=O)C(=O)NCC2OCCN2S(=O)(=O)c2cccs2)cc1 (stereo unspecified)	AddAB inh 95, E coli growth-1 87 | AddAB confirm inactive | RecBCD counter inactive | Bact viability inactive
CC=C(C)C(=O)NCCN1C2=NCC(C(C)C)N2CC1Cc1ccc(OC)cc1 (stereo unspecified)	none (no result: AddAB inh, phage Ecoli inh, E coli growth-1, Tat export inh)
Cc1ccc(S(=O)(=O)N(C)CC2Oc3ccc(NC(=O)Nc4c(C)noc4C)cc3CC(=O)N(C(C)CO)CC2C)cc1 (stereo unspecified)	none (no result: AddAB inh, phage Ecoli inh, E coli growth-1, Tat export inh)
CC1(C)SC2C(C(=O)OCc3ccccc3)NC(=O)N2C1C(=O)OCc1ccccc1 (stereo unspecified)	none (no result: AddAB inh, phage Ecoli inh, E coli growth-1, Tat export inh)
CC(C)(C)C(=O)NC(=S)Nc1ccc(S(=O)(=O)Nc2nccs2)cc1	none
CCCCCCCCn1ccc(=N)cc1	AddAB inh 13, E coli growth-1 10 | AddAB confirm inactive | RecBCD counter inactive | Bact viability inactive
NC(=O)C1CC2(CC(c3cccc(NC(=O)COc4ccc(Cl)cc4)c3)=NO2)CN1C(=O)C1CCC(=O)N1 (stereo unspecified)	none (no result: AddAB inh, phage Ecoli inh, E coli growth-1, Tat export inh)
CCCOc1ccc(S(=O)(=O)n2cc(F)c(=O)[nH]c2=O)cc1	AddAB inh 13 | AddAB confirm inactive | RecBCD counter inactive | Bact viability inactive
CC(=O)OCC1=C(C(=O)O)N2C(=O)C(NC(=O)c3ccc(F)cc3)C2SC1 (stereo unspecified)	none
CCCCCCCCCCn1ccc(=N)cc1	AddAB inh 14, E coli growth-2 0.45 | AddAB confirm inactive | RecBCD counter 4.3 | Bact viability inactive
Cc1nc2ccc(Cc3ccc4nc(C)[nH]c4c3)cc2[nH]1	AddAB inh 16 | AddAB confirm inactive | RecBCD counter 5.8 | Bact viability inactive
CCc1cc(OCCN(C)C)ccc1Cl	none
CO[C@@]12[C@H](COC(N)=O)C3=C(C(=O)C(C)=C(N)C3=O)N1C[C@@H]1N[C@@H]12	AddAB inh 15, E coli growth-1 14 (no result: E coli growth-2) | AddAB confirm 77 | RecBCD counter 16 | Bact viability 70
NC(=O)c1ccsc1NC(=O)COC(=O)c1ccc([N+](=O)[O-])o1	AddAB inh 97, E coli growth-1 13 | AddAB confirm 97 | RecBCD counter 8.3 | Bact viability inactive
O=C(NNC(=O)c1cccc2ccccc12)c1ccc(Cl)cc1Cl	none (no result: AddAB inh, E coli growth-1)
CCOC(=O)c1cn(CC)c2cc(N3CCOCC3)c(F)cc2c1=O	AddAB inh 58, E coli growth-1 53, E coli growth-2 0.54 | AddAB confirm 70 | RecBCD counter inactive | Bact viability inactive
COC(CC(O)CC(=O)COCc1ccccc1)OC (stereo unspecified)	none (no result: AddAB inh, phage Ecoli inh, E coli growth-1, Tat export inh)
Cc1ccc(NC(=O)c2nc[nH]c2C(=O)NC(CCCCNC(=O)OC(C)(C)C)C(=O)OC(C)(C)C)cc1 (stereo unspecified)	none (no result: AddAB inh, phage Ecoli inh, E coli growth-1, Tat export inh)
COc1ccc(N(CC(=O)Nc2cccc(C)c2C)S(=O)(=O)c2c(C)n[nH]c2C)cc1	none
COc1cc2c(cc1OC)-c1nnc(C)n1C1(CCCC1)C2	AddAB inh 24, E coli growth-1 11 | AddAB confirm inactive | RecBCD counter inactive | Bact viability inactive
CCC(=O)N1CCN(c2cc3c(cc2F)c(=O)c(C(=O)O)cn3CC)CC1	AddAB inh 97, E coli growth-1 70, E coli growth-2 0.069 | AddAB confirm 100 | RecBCD counter 8.4 | Bact viability 98
Cc1ccc(-c2c(NC(=O)c3ccco3)oc3ccccc3c2=O)cc1	AddAB inh 93, E coli growth-1 39 | AddAB confirm inactive | RecBCD counter inactive | Bact viability inactive
COc1ccc(-c2c(C)n([O-])c(C)c(C)[n+]2=O)cc1OC	none
COc1ccccc1CNC(=O)c1cc(S(=O)(=O)N2CCCC2)cn1C	AddAB inh 100, E coli growth-1 99 | AddAB confirm inactive | RecBCD counter inactive | Bact viability inactive
CC(C)(C)OC(=O)CC1CC=CCC(CC(=O)NCCO)C(=O)NC(C(C)(C)C)COC1=O (stereo unspecified)	none (no result: AddAB inh, phage Ecoli inh, E coli growth-1, Tat export inh)
CC(C)COc1ccc(S(=O)(=O)n2cc(F)c(=O)[nH]c2=O)cc1	AddAB inh 13 | AddAB confirm inactive | RecBCD counter inactive | Bact viability inactive
COC(=O)C1=C(C(=O)OC)C2Nc3ccccc3[C@@]23CC(C(=O)OC)N(C(C)=O)C3=N1 (stereo partly specified)	none (no result: AddAB inh, phage Ecoli inh, E coli growth-1, Tat export inh)
O=[N+]([O-])c1cnc(Sc2ccncn2)s1	AddAB inh 81, E coli growth-1 12, E coli growth-2 0.43 | AddAB confirm 98 | RecBCD counter 8.7 | Bact viability 35
O=C(Nc1cccc(C(=O)O)c1)C(=Cc1ccccc1)NC(=O)c1ccccc1	none (no result: AddAB inh, phage Ecoli inh, E coli growth-1, Tat export inh)
Cn1cc(S(=O)(=O)N2CCOCC2)cc1C(=O)NCCc1ccccc1	AddAB inh 99, E coli growth-1 99 (no result: phage Ecoli inh) | AddAB confirm inactive | RecBCD counter inactive | Bact viability inactive

High-throughput results as filed in PubChem.
